Assay results as given in PubChem BioAssay (NCATS).
Values joined by “and” are separate entries in the source; they are usually repeats but may differ in a detail not shown here. Identical values can stand only once. Records with an inconclusive call do not appear. A call without a number means that no potency is given here. Some structures have more than one record in an assay (separate samples or runs), and their calls can disagree. Active and inactive are the calls of the source. The call rests on the fitted dose curve; in most records, active means well fitted curve in the direction sought with a large enough effect; inconclusive means small, poorly fitted or top-dose-only effect, or another doubt; inactive means no such curve, though single readings can be large; an effect the other way counts as inactive or inconclusive.

Experiments:
TAB165 = assay: qHTS profiling for inhibitors of Plasmodium falciparum proliferation (AID 504749); further: nearly all actives have a fitted effect of over 60% in size; further: potency means the concentration at half of the fitted maximal effect; conditions: P. falciparum in erythrocytes, SYBR Green DNA, 72 h; series mostly up to 28.7 µM
In short: (§1)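 Quantitative HTS: compounds pinned into medium, infected erythrocytes added (0.3% parasitemia, 2.5% hematocrit), 72 h culture at 37 C under 5% CO2. Saponin/Triton lysis with SYBR Green I, overnight RT, then fluorescence read.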

W2 = assay: as above; conditions: P. falciparum in erythrocytes, SYBR Green DNA, 72 h; series mostly up to 28.7 µM
In short: as §1

CRL-7250 = normal cell line; assay: Cytotoxic Profiling of Annotated Libraries Using Quantitative High-Throughput Screening (AID 1296008); conditions: Five cell lines viability, CellTiter-Glo ATP luminescence, 48-72 h; max response: stronger effect = lower value; further: nearly all actives have a fitted effect of over 60% in size; further: potency means the concentration at half of the fitted maximal effect
In short: (§2)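 Compounds were pin-transferred onto cells and incubated 48 or 72 hr at 37 degree Celsius, 95% humidity. CellTiter-Glo was added, plates sat 10 min at room temperature, then ATP-coupled luminescence was imaged as the viability read-out.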

HEK293 = assay: as above; conditions: Five cell lines viability, CellTiter-Glo ATP luminescence, 48-72 h; max response: stronger effect = lower value
In short: as §2

HaCat [1] = assay: as above; conditions: Five cell lines viability, CellTiter-Glo ATP luminescence, 48-72 h; max response: stronger effect = lower value
In short: as §2

KB-3-1 = assay: as above; conditions: Five cell lines viability, CellTiter-Glo ATP luminescence, 48-72 h; max response: stronger effect = lower value
In short: as §2

NIH3T3 [2] = assay: as above; conditions: Five cell lines viability, CellTiter-Glo ATP luminescence, 48-72 h; max response: stronger effect = lower value
In short: as §2

HACAT [3] = assay: qHTS assay to identify novel small-molecules to repurpose for Merkel cell carcinoma treatment (AID 1296009); conditions: MCC and control cell lines, CellTiter-Glo viability, 72 h; at 44.8 µM (top of the series) unless noted; further: nearly all actives have a fitted effect of over 60% in size; further: potency means the concentration at half of the fitted maximal effect
In short: (§3)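 Viability readout: ATP luminescence (CellTiter-Glo) after 72 hr drug exposure at 37 degree celsius. Dose-response format was 8 points for NPC and 11 points for MIPE; data normalized to in-plate controls.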

MCC-13 = assay: as above; conditions: MCC and control cell lines, CellTiter-Glo viability, 72 h; series mostly up to 46 µM
In short: as §3

MCC-26 = assay: as above; conditions: MCC and control cell lines, CellTiter-Glo viability, 72 h; series mostly up to 46 µM
In short: as §3

MKL-1 = assay: as above; conditions: MCC and control cell lines, CellTiter-Glo viability, 72 h; series mostly up to 46 µM
In short: as §3

MKL-2 = assay: as above; conditions: MCC and control cell lines, CellTiter-Glo viability, 72 h; series mostly up to 46 µM
In short: as §3

NIH3T3 [4] = assay: as above; conditions: MCC and control cell lines, CellTiter-Glo viability, 72 h; at 44.8 µM (top of the series) unless noted
In short: as §3

WaGa = assay: as above; conditions: MCC and control cell lines, CellTiter-Glo viability, 72 h; series mostly up to 46 µM
In short: as §3

C33A = assay: Primary qHTS to identify gynecologic anti-cancer compounds using libraries of approved drugs and bioactive compounds (AID 1345084); conditions: Gynecologic cancer cell panel viability, ATPlite luminescence, 48 h; series mostly up to 57.5 µM; further: nearly all actives have a fitted effect of over 55% in size
In short: (§4)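 ATP-based viability (ATPlite), 1,000 cells/well, 16 h pre-incubation, 48 h compound at 37 C, 5% CO2, 15 min RT before read.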

CAOV3 = assay: as above; conditions: Gynecologic cancer cell panel viability, ATPlite luminescence, 48 h; series mostly up to 57.5 µM
In short: as §4

TAB109 = assay: qHTS profiling for inhibitors of Plasmodium falciparum proliferation (AID 504749); further: nearly all actives have a fitted effect of over 60% in size; further: potency means the concentration at half of the fitted maximal effect; conditions: P. falciparum in erythrocytes, SYBR Green DNA, 72 h; series mostly up to 28.7 µM
In short: as §1

TAB113 = assay: as above; conditions: P. falciparum in erythrocytes, SYBR Green DNA, 72 h; series mostly up to 28.7 µM
In short: as §1

HEK293T = assay: qHTS assay to identify novel small-molecules to repurpose for Merkel cell carcinoma treatment (AID 1296009); conditions: MCC and control cell lines, CellTiter-Glo viability, 72 h; at 44.8 µM (top of the series) unless noted; further: nearly all actives have a fitted effect of over 60% in size; further: potency means the concentration at half of the fitted maximal effect
In short: as §3

UISO = assay: as above; conditions: MCC and control cell lines, CellTiter-Glo viability, 72 h; series mostly up to 46 µM
In short: as §3

For Cc1c(C(=O)NN2CCCCC2)nn(-c2ccc(Cl)cc2Cl)c1-c1ccc(Cl)cc1, the Potency (TAB165) was 10 µM (active), the Potency (W2) was 6.75 µM (active) and the max response (CRL-7250) was -1.95% (inactive). The outcome (CRL-7250) was “inactive”, the Potency (HEK293) was 26.4 µM (active) and the outcome (HaCat [1]) was “inactive”. For the same molecule, the max response (KB-3-1) was -25.1% (inactive), the max response (NIH3T3 [2]) was 0.216% (inactive) and the outcome (NIH3T3 [2]) was “inactive”. The outcome (HACAT [3]) was “inactive”, the Potency (MCC-13) was “inactive” and the Potency (MCC-26) was “inactive”. The Potency (MKL-1) was “inactive”, the Potency (MKL-2) was “inactive” and the outcome (NIH3T3 [4]) was “inactive”. The Potency (WaGa) was “inactive”, the Potency (C33A) was “inactive” and the Potency (CAOV3) was “inactive”.
With CS(=O)(=O)OCCCCOS(C)(=O)=O the Potency (TAB109) was “inactive”, the Potency (TAB113) was “inactive” and the Potency (TAB165) was “inactive”. For the same molecule, the Potency (W2) was “inactive”, the max response (CRL-7250) was -2.55% (inactive) and the outcome (CRL-7250) was “inactive”. The max response (HEK293) was -5.94% (inactive), the outcome (HEK293) was “inactive” and the max response (HaCat [1]) was -18.7% (inactive). The outcome (HaCat [1]) was “inactive”, the max response (KB-3-1) was 2.33% (inactive) and 4.33% (inactive) and the max response (NIH3T3 [2]) was -7.8% (inactive) and -0.608% (inactive). For the same molecule, the outcome (HACAT [3]) was “inactive”, the outcome (HEK293T) was “inactive” and the Potency (MCC-13) was “inactive”. The Potency (MCC-26) was “inactive”, the Potency (MKL-1) was “inactive” and the Potency (MKL-2) was “inactive”. For the same molecule, the Potency (UISO) was “inactive”, the Potency (WaGa) was “inactive” and the Potency (C33A) was “inactive”. For the same molecule, the Potency (CAOV3) was “inactive”.
In the case of COC(=O)C1=C(C)NC(C)=C(C(=O)OCCCN2CCC(c3ccccc3)(c3ccccc3)CC2)C1c1cccc([N+](=O)[O-])c1 (stereo unspecified), the Potency (TAB109) is reported as 5.01 µM (active), the Potency (TAB113) is reported as 2.51 µM (active) and the Potency (TAB165) is reported as 2.82 µM (active). The Potency (W2) was 3.38 µM (active), the max response (CRL-7250) was -3.52% (inactive) and the Potency (HEK293) was 8.41 µM (active). The max response (HEK293) was -0.0015% (inactive), the outcome (HaCat [1]) was “inactive” and the max response (KB-3-1) was 0.505% (inactive). The outcome (NIH3T3 [2]) was “inactive”, the outcome (HACAT [3]) was “inactive” and the Potency (MCC-13) was “inactive”. For the same molecule, the Potency (MCC-26) was “inactive and 23.7 µM (active)”, the Potency (MKL-1) was “inactive and 23.7 µM (active)” and the Potency (MKL-2) was “inactive and 11.9 µM (active)”. The outcome (NIH3T3 [4]) was “inactive”, the Potency (UISO) was “inactive and 18.8 µM (active)” and the Potency (WaGa) was “inactive”.
In the case of CN(C)C(=O)COC(=O)Cc1ccc(OC(=O)c2ccc(N=C(N)N)cc2)cc1, the Potency (TAB109) is reported as “inactive”, the Potency (TAB113) is reported as “inactive” and the Potency (TAB165) is reported as “inactive”. For the same molecule, the Potency (W2) was “inactive”, the outcome (CRL-7250) was “inactive” and the max response (HEK293) was 2.71% (inactive). For the same molecule, the outcome (HEK293) was “inactive”, the max response (HaCat [1]) was 3.28% (inactive) and the outcome (HaCat [1]) was “inactive”. For the same molecule, the max response (KB-3-1) was 4.33% (inactive) and 2.16% (inactive), the max response (NIH3T3 [2]) was 2.87% (inactive) and the outcome (NIH3T3 [2]) was “inactive”. The outcome (HACAT [3]) was “inactive”, the outcome (HEK293T) was “inactive” and the Potency (MCC-13) was “inactive”. For the same molecule, the Potency (MCC-26) was “inactive”, the Potency (MKL-1) was “inactive” and the Potency (MKL-2) was “inactive”. For the same molecule, the outcome (NIH3T3 [4]) was “inactive”, the Potency (UISO) was “inactive” and the Potency (WaGa) was “inactive”. The Potency (C33A) was “inactive” and the Potency (CAOV3) was “inactive”.
In the case of O=C(O)CCNC(=O)c1ccc(N=Nc2ccc(O)c(C(=O)O)c2)cc1, the Potency (TAB109) is reported as “inactive”, the Potency (TAB113) is reported as “inactive” and the Potency (TAB165) is reported as “inactive”. The Potency (W2) was “inactive”, the max response (CRL-7250) was -3.32% (inactive) and the outcome (CRL-7250) was “inactive”. The max response (HEK293) was -9.94% (inactive) and 3.93% (inactive), the max response (HaCat [1]) was -13.4% (inactive) and the outcome (HaCat [1]) was “inactive”. The outcome (NIH3T3 [2]) was “inactive”, the outcome (HACAT [3]) was “inactive” and the Potency (MCC-13) was “inactive”. The Potency (MCC-26) was “inactive”, the Potency (MKL-1) was “inactive” and the Potency (MKL-2) was “inactive”. For the same molecule, the outcome (NIH3T3 [4]) was “inactive”, the Potency (UISO) was “inactive” and the Potency (WaGa) was “inactive”. For the same molecule, the Potency (C33A) was “inactive”.
With CC(=O)NC[C@H]1CN(c2ccc(N3CCOCC3)c(F)c2)C(=O)O1 the max response (CRL-7250) was -4.05% (inactive), the outcome (CRL-7250) was “inactive” and the Potency (HEK293) was 13.2 µM (active). For the same molecule, the max response (HaCat [1]) was -2.3% (inactive), the outcome (HaCat [1]) was “inactive” and the max response (KB-3-1) was -15.9% (inactive) and -9.99% (inactive) and -3.52% (inactive). The max response (NIH3T3 [2]) was -16% (inactive) and 2.14% (inactive), the outcome (HACAT [3]) was “inactive” and the Potency (MCC-13) was “inactive”. The Potency (MCC-26) was “inactive”, the Potency (MKL-1) was “inactive” and the Potency (MKL-2) was “inactive”. The Potency (UISO) was “inactive”, the Potency (WaGa) was “inactive” and the Potency (C33A) was “inactive”. The Potency (CAOV3) was “inactive”.
Cc1nc(-c2ccc(OCC(C)C)c(C#N)c2)sc1C(=O)O was tested, and the max response (CRL-7250) was 2.28% (inactive), the outcome (CRL-7250) was “inactive” and the max response (HEK293) was -1.16% (inactive) and -8.21% (inactive). The max response (HaCat [1]) was 0.712% (inactive), the outcome (HaCat [1]) was “inactive” and the max response (KB-3-1) was 3.2% (inactive). For the same molecule, the max response (NIH3T3 [2]) was 4.8% (inactive), the outcome (NIH3T3 [2]) was “inactive” and the outcome (HACAT [3]) was “inactive”. For the same molecule, the Potency (MCC-13) was “inactive”, the Potency (MCC-26) was “inactive” and the Potency (MKL-1) was “inactive”. For the same molecule, the Potency (MKL-2) was “inactive”, the outcome (NIH3T3 [4]) was “inactive” and the Potency (UISO) was “inactive”. For the same molecule, the Potency (WaGa) was “inactive” and the Potency (C33A) was “inactive”.
C[C@@H](N)C1CCC(C(=O)Nc2ccncc2)CC1 (stereo partly specified) was tested, and the max response (CRL-7250) was -11.2% (inactive), the outcome (HEK293) was “inactive” and the outcome (HaCat [1]) was “inactive”. For the same molecule, the max response (KB-3-1) was -5.62% (inactive), the max response (NIH3T3 [2]) was -5.63% (inactive) and the outcome (HACAT [3]) was “inactive”. For the same molecule, the outcome (HEK293T) was “inactive”, the Potency (MCC-13) was “inactive” and the Potency (MCC-26) was “inactive”. For the same molecule, the Potency (MKL-1) was “inactive”, the Potency (MKL-2) was “inactive” and the Potency (UISO) was “inactive”. For the same molecule, the Potency (WaGa) was “inactive”.
With Cc1cccc(-c2[nH]ncc2-c2ccc3ncccc3n2)n1 the max response (CRL-7250) was -2.02% (inactive), the max response (HEK293) was -26.8% (inactive) and the outcome (HaCat [1]) was “inactive”. The max response (KB-3-1) was -11.3% (inactive), the max response (NIH3T3 [2]) was -18.1% (inactive) and the outcome (HACAT [3]) was “inactive”. The Potency (MCC-13) was “inactive”, the Potency (MCC-26) was “inactive” and the Potency (MKL-1) was “inactive”. For the same molecule, the Potency (MKL-2) was “inactive” and the Potency (UISO) was “inactive”.
Cc1ccc(C(=O)c2cc(O)c(O)c([N+](=O)[O-])c2)cc1 was tested, and the max response (CRL-7250) was -7.14% (inactive), the outcome (HEK293) was “inactive” and the max response (HaCat [1]) was -18.7% (inactive). For the same molecule, the outcome (HaCat [1]) was “inactive”, the max response (NIH3T3 [2]) was 1.41% (inactive) and the outcome (HACAT [3]) was “inactive”. The outcome (HEK293T) was “inactive”, the Potency (MCC-13) was “inactive” and the Potency (MCC-26) was “inactive”. For the same molecule, the Potency (MKL-1) was “inactive”, the Potency (UISO) was “inactive” and the Potency (WaGa) was “inactive”. The Potency (C33A) was “inactive” and the Potency (CAOV3) was “inactive”.
